Rce1 inhib: yeast Rce1p protease inhibitors, primary screen, biochemical, fluorescence, cell-free homogeneous; calls only; yeast membranes, quenched prenylated peptide cleavage fluorescence; CAAX prenyl protease 2 (Saccharomyces cerevisiae (strain ATCC 204508 / S288c)), Q03530; actives 0.27% (n = 290,000);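 active means fall in fluorescence gain of 50% or more versus controls, with final raw signal at or below 3038400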;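 further: plate controls were neutral control wells for no effect and wells lacking membranes for full effect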
Target sequence (Q03530 whole entry, looked up): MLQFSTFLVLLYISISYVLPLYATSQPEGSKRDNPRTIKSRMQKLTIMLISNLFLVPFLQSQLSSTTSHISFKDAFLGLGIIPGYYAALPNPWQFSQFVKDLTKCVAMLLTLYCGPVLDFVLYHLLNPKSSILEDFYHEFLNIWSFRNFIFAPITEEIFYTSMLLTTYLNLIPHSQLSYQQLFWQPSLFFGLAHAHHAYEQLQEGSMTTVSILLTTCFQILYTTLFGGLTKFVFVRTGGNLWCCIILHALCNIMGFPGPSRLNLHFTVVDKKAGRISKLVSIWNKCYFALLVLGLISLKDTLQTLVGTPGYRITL
Statin myotox sup: suppressors of statin myotoxicity in C2C12 myotubes, primary screen, cell-based, single point, plate reader; C2C12 myotubes + simvastatin, ATP luminescence, 48 h; scaled: DMSO 0, geranylgeraniol control 100; rescue of ATP level, % at 7.49 µM; actives 0.78% (n = 330,000); AID 602340, 2012;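 active means mean ATP rescue above about 67%, or every replicate alone reaching that limit, limit read from the data, passing the limit was not always enough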;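 further: myotubes were challenged with 10 µM simvastatin during compound exposure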
PGC1a acetyl inh: inhibitors of PGC1a acetylation signal, primary screen, cell-based, U2OS, AlphaScreen, inhibitor mode | AlphaScreen anti-acetyl-lysine; with virally co-expressed GCN5 acetyltransferase | inhibition, % at 15.6 µM | actives 0.17% (n = 350,000);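 active means every replicate shows inhibition of at least 40%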;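 further: 0% = neutral control wells and 100% = positive control wells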
HIF activator: HIF pathway transcriptional activators, primary screen, cell-based, U2OS HRE-luciferase, luminescence; U2OS HRE-luciferase reporter; normalized: DMSO 0%, desferrioxamine 100%; activation, % at 7.5 µM (by protocol); actives 0.32% (n = 300,000); AID 1910, 2009;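 active means mean activation of at least 10% of the iron chelator positive control signal, with at least half of replicates also reaching 10%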
AI-2 QS mod: Vibrio harveyi AI-2 quorum sensing modulators, primary screen, JMH597 strain, luminescence/OD600 ratio. actives 0.4% (n = 300,000). Vibrio harveyi JMH597 AI-2 luminescence/OD600 ratio, 9 h; hits give low values; strain lacks LuxN and CqsS sensors; 0 = neutral-control median. AID 2094, 2009. activity change, % at 7.5 µM; in the data active means activity change below about -75%, passing the limit was not always enough;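 further: luminescence divided by OD600 gain over 9 h not by final OD600 alone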
An asterisk follows results filed as active; i = inactive; . = not tested or not shown; + = active, no number. A selection: hits, their analogues and other compounds. The true share with any hit is near 1.3%.

SMILES | Rce1 inhib | Statin myotox sup | PGC1a acetyl inh | HIF activator | AI-2 QS mod
CCCSc1nnc(CSc2nc3ccccc3s2)n1-c1ccccc1 | i | -25 | -4 | 0 | 10
CC(C)NC(=O)N(C)C[C@H]1OCCCC[C@H](C)Oc2ccc(NC(=O)c3ccccc3)cc2C(=O)N([C@@H](C)CO)C[C@H]1C | . | . | -1 | . | .
Cc1cccc(S(=O)(=O)N[C@@H]2CC[C@H](CCNC(=O)c3cnccn3)O[C@@H]2CO)c1 | . | 1 | -5 | . | .
CCOC(=O)c1cc(-c2ccccc2)sc1NC(=O)C(C)Sc1nnc(C)s1 (configuration not stated) | i | . | -18 | 0 | 11
COc1cc(CNCCN2CCOCC2)ccc1OCc1cccc(Cl)c1 | i | -22 | -4 | 0 | -1
COc1ccc(-c2ccc(/C=N/NC(=O)Cc3nnc(N)s3)o2)cc1Cl | i | . | 57* | 0 | 7
Cc1cccc(OCc2nnc(SCC(=O)N3CCCCC3)o2)c1 | i | 3 | 10 | -1 | 25
Cc1cccc(S(=O)(=O)N2CCCCN3[C@H](CO)[C@@H](c4ccc(-c5ccccc5)cc4)[C@@H]3C2)c1 | . | . | 0 | . | .
Cc1nn(-c2ccc(F)cc2)c2nc(N)c(C#N)c(-c3ccc(O)c(O)c3)c12 | i | 11 | -9 | -3 | 66
Clc1ccc(CSc2nnc(-c3c[nH]c4ccccc34)o2)cc1 | i | 22 | 16 | 0 | -77*
Cc1c(C(=O)NCc2ccccn2)sc2nc(-c3ccccc3)cn12 | i | -6 | -5 | 2 | 15
CCOc1ccc2ncc(S(=O)(=O)c3ccccc3)c(N3CCN(c4ccccc4)CC3)c2c1 | i | 18 | 6 | 0 | 14
C[C@@H]1CN([C@@H](C)CO)C(=O)c2cc(NC(=O)c3ccncc3)ccc2O[C@@H](C)CCCCO[C@H]1CN(C)C(=O)c1ccccc1 | . | 35 | 8 | . | .
C[C@H](CO)N1C[C@H](C)[C@@H](CN(C)Cc2ccc(Cl)c(Cl)c2)Oc2ccc(NC(=O)C3CC3)cc2CC1=O | . | 85* | 1 | . | .
CN(C)C(=O)C[C@@H]1CC[C@H](NC(=O)C2CC2)[C@@H](CO)O1 | . | 1 | -2 | . | .
Cc1ccc(C(=O)c2sc3c(c2N)c(=O)[nH]c(=O)n3CCc2ccccc2)cc1 | i | . | . | 0 | 25
COCC(=O)N1CC2(C1)[C@H](c1ccc(-c3ccc(F)cc3)cc1)[C@@H](CO)N2C(C)=O | . | . | 10 | . | .
COc1cccc(/C=N/NC(=O)C(=O)Nc2ccccc2OC(F)(F)C(F)F)c1O | i | . | . | 26* | 16
COc1ccc(N2Nc3n[nH]c(N)c3N2)cc1 | i | 106* | 4 | 0 | 11
CSc1n[nH]c(NC(=O)c2c(-c3c(Cl)cccc3Cl)noc2C)n1 | i | -7 | 65* | -1 | 7
COc1cccc(CNC(=O)CCC2CCCN(C(=O)C3=CC(=O)CC(C)(C)O3)C2)c1 (configuration not stated) | i | 79* | 8 | 1 | 15
COc1ccc(-n2nc(C(=O)NCC(=O)N3CCC(C)CC3)c3ccccc3c2=O)cc1 | + | 4 | -15 | 1 | 46
OCCNc1nc(N2CCCCC2)nc2ccccc12 | i | -6 | 67* | -1 | 11
CC(=O)Cc1cc(O)c2ccccc2c1OC(=O)c1ccc(Br)cc1 | . | 88* | 6 | 0 | 11
O=C(CCSc1ccc(Br)cc1)c1ccc(O)cc1 | i | . | . | 0 | -77*
SMILES | Rce1 inhib | Statin myotox sup | PGC1a acetyl inh | HIF activator | AI-2 QS mod
COc1cccc(C(=O)N/N=C(/c2ccccc2)c2ccccn2)c1 | i | 8 | 2 | 11* | 8
CC=Cc1ccc2n(c1=O)C[C@H]1[C@H](CO)[C@@H](C(=O)NCc3ccccn3)[C@@H]2N1CC1CC1 (mixture of isomers) | . | 5 | -19 | . | .
CCN(CC)CCCNc1cc(C)nc2cc(-c3cccs3)nn12 | + | . | -5 | 1 | 19
CC(C)NC(=O)Nc1ccc2c(c1)C(=O)N([C@H](C)CO)C[C@H](C)[C@H](CN(C)C(=O)c1ccccc1)OCCCC[C@@H](C)O2 | . | -19 | -22 | . | .
O=C(Nc1ccccc1)Nc1ccc(Cl)c([N+](=O)[O-])c1 | i | . | . | 3 | -102*
C[C@@H]1CN([C@@H](C)CO)C(=O)Cc2cc(NC(=O)CCCCCC(=O)Nc3ccccc3N)ccc2O[C@@H]1CN(C)Cc1ccc(C(F)(F)F)cc1 | . | -17 | 0 | . | .
Cc1ccc(S(=O)(=O)Nc2ccc3c(c2)C(=O)N([C@H](C)CO)C[C@@H](C)[C@@H](CN(C)Cc2ccncc2)OCCCC[C@@H](C)O3)cc1 | . | . | 1 | . | .
COc1ccc2[nH]c3c(=S)nc[nH]c3c2c1 | i | . | . | 0 | 1
CSc1cc(-c2ccc(Cl)cc2)c(C(=O)N2CCCC2)s1 | i | 126* | -19 | 0 | 13
Cc1c(NC(=O)CSc2ccccn2)c(=O)n(-c2ccccc2)n1C | i | 111* | -9 | -1 | 15
O=C(O)c1ccc(N/N=C/C2=Cc3ccccc3OC2)cc1 | i | 12 | -7 | 3 | -91*
Cc1noc(N)c1C(=O)Nc1ccc(F)c(Cl)c1 | i | 130* | -2 | 0 | 4
Cc1ccccc1NC(=O)c1ccc(C)c(S(=O)(=O)Nc2ccccn2)c1 | i | 97* | -2 | . | 7
O=C(O)c1ccccc1C(=O)Nc1cc(-c2ccccc2)[nH]n1 | i | -1 | 0 | 0 | 29
COc1ccc(S(=O)(=O)Nc2cc3c4c(oc3c3ccccc23)CCCC4=O)cc1 | . | 77* | -34 | -27 | 25
COc1ccc(OC)c(/C=N/c2oc(-c3ccco3)c(-c3ccco3)c2C#N)c1 | + | -2 | 2 | 0 | 38
CCn1cc(/C=C(\NC(=O)c2ccccc2)C(=O)N2CCOCC2)c2ccccc21 | + | 0 | 6 | -10 | 31
Cc1ccc(N=Nc2ccc(O)c(/C=N\NC(=O)c3ccc(N)cc3)c2)cc1C | i | -2 | 8 | 11* | 3
O=C(c1ccc(F)cc1)N1CC(=O)N2[C@H](CO)[C@H](c3ccc(C#CC4CC4)cc3)[C@H]2C1 | . | . | 3 | . | .
COc1cccc(C2CC(=O)C3=C(C2)Nc2ccccc2N(C(=O)CCC(=O)O)C3c2ccc(F)cc2)c1 (configuration not stated) | + | . | 6 | 0 | 15
Cc1cccc(C)c1-n1c(C)cc(/C=N\Nc2ccc([N+](=O)[O-])cn2)c1C | i | 163* | 8 | 0 | 24
COc1ccc(CN(C)C[C@H]2Oc3ccc(NS(=O)(=O)c4cn(C)cn4)cc3CC(=O)N([C@@H](C)CO)C[C@@H]2C)cc1 | . | 9 | -4 | . | .
CNC[C@@H]1Oc2c(NC(=O)c3cc(C)nn3C)cccc2C(=O)N([C@H](C)CO)C[C@@H]1C | . | 1 | 3 | . | .
C[C@H]1CN([C@@H](C)CO)C(=O)Cc2cc(NC(=O)CCCCCC(=O)Nc3ccccc3N)ccc2O[C@@H]1CN(C)Cc1ccc(Cl)c(Cl)c1 | . | 124* | 3 | . | .
Cc1ccc(-c2cnc3c(c2)C(=O)N([C@@H](C)CO)C[C@@H](C)[C@H](CN(C)Cc2ccccc2C(=O)O)O3)cc1 | . | -2 | -11 | . | .
O=[N+]([O-])c1ccccc1NCCNc1ncc(C(F)(F)F)cc1Cl | i | . | -29 | 2 | 14

Screening results deposited in PubChem by Broad Institute.
